PubChem BioAssay AID504387 (National Center for Advancing Translational Sciences (NCATS), 2011)
Activity calls are given as the source filed them. How the calls were made is not given here.

target: Thyrotropin receptor (Homo sapiens) (UniProt P16473); assay: Concentration-response assay for antagonists of the thyroid stimulating hormone receptor: ELISA activity detection; details: HEK293-TSHR, TSH-induced cAMP, ELISA chemiluminescence
From the text: TSH is an alpha/beta heterodimeric glycoprotein hormone secreted from the anterior pituitary gland which belongs to the glycoprotein hormone family. The actions of TSH are mediated by a seven-transmembrane receptor, which upon TSH binding couples preferentially to the G-alpha (s) protein (Gs), resulting in activation of adenylate cyclase and increase in cyclic adenosine 3', 5' monophosphate (cAMP). The TSH receptor (THSR) is mainly expressed in thyroid follicular cells and regulates their growth and function. This cell based assay was conducted on a TSHR transfected HEK 293 cell line, measuring cAMP stimulation using antibody-based Homogeneous Time Resolved Fluorescence (HTRF). Our goal is to identify small molecules that will inhibit (antagonize) the thyroid-stimulating hormone receptor (TSHR), a member of the 7 transmembrane-spanning receptor (7TMR) family of cell surface receptors. TSHR-mediated hyperthyroidism is important in thyroid pathology. The development of small molecule antagonists of TSHR may lead to therapeutic approaches for TSHR-mediated hyperthyroidism caused by constitutively activating mutations or stimulating auto-antibodies associated with Graves' disease. Graves' disease is the leading cause of hyperthyroidism and is caused by autoantibodies that stimulate TSHR (TsAbs) causing thyroid growth and unregulated overproduction of thyroid hormones and existing treatments have liabilities (agranulocytosis). In addition, TSHRs are known to be expressed in multiple extrathyroidal tissues including bone, brain, kidney, testis, fat and cells of the immune system but the role of the TSHR in these tissues is not clear. Therefore, TSHR antagonists/inverse agonists could be used as probes of extrathyroidal TSHR function. Finally, TSHR inverse agonists, which are a subclass of antagonists that inhibit agonist-independent (or basal or constitutive) TSHR signaling, could be used to inhibit TSH-independent signaling in patients with recurrent or metastatic thyroid cancer who are receiving thyroid hormone to suppress TSH. A confirmatory assay of TSHR antagonists was conducted on a HEK 293 cell line stably expressing the TSHR, using an orthogonal detection technology to measure cAMP stimulation: an ELISA based cAMP competition assay using cAMP-Screen Direct System (Applied Biosystems, Foster City, CA).
Transiently transfected HEK-EM 293 cells or cells stably expressing TSHRs were seeded into 96-well plates at a density of 7 x10^4 cells per well in DMEM containing 10% FBS. Cells were cultured for 24 h before incubation for 20 min in HBSS/10 mM HEPES (pH 7.4). To determine the effect of the compound on TSH induced TSHR activity, cells were incubated for 20 min with the compound in HBSS/HEPES without IBMX and subsequently for 40 min with bovine TSH (Sigma) and the compound in HBSS/HEPES supplemented with 1 mM IBMX at 37 C. The levels of cAMP in cells incubated in HBSS/HEPES without IBMX were subtracted in all experiments. After aspiration of the incubation medium, cells were lysed using lysis buffer of the cAMP-Screen Direct system (Applied Biosystems, Foster City, CA). The cAMP content of the cell lysate was determined using the method described in the manufacturer's protocol. The chemiluminescence signal was measured in a VICTOR3 V 1420 multilabel counter (PerkinElmer, Norwalk, CT). The potencies (EC50 and IC50) of the ligands were obtained from dose-response curves by data analysis with GraphPad Prism 4 for Windows.

Chain of Thyrotropin receptor (Homo sapiens) (P16473 whole entry, looked up): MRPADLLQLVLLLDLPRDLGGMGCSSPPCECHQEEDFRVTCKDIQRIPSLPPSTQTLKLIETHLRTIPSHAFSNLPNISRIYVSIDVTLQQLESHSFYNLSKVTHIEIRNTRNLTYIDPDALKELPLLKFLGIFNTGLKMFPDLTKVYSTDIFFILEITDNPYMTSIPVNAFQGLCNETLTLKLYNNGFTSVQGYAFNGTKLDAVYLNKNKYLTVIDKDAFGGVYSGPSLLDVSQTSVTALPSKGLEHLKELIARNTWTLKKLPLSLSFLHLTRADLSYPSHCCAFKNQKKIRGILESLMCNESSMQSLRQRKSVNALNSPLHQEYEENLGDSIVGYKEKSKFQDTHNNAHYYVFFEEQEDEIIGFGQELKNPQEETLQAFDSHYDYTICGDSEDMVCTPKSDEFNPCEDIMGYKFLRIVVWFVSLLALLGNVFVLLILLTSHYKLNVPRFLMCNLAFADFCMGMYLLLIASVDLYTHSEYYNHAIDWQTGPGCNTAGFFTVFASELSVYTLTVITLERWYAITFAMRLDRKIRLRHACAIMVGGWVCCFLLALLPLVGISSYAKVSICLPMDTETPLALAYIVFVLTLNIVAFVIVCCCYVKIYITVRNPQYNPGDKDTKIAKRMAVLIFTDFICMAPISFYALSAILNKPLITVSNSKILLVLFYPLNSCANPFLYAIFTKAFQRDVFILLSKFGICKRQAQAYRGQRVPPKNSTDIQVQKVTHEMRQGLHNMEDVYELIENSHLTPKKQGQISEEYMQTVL

SMILES	IC50	outcome
Cc1cccc(C)c1OCc1cccc(C2Nc3ccccc3C(=O)N2Cc2ccco2)c1 (stereo unspecified)	1.9 µM (active)	
COc1ccc(C2Nc3ccccc3C(=O)N2Cc2cccnc2)cc1COc1c(C)cccc1C (stereo unspecified)	3.5 µM (active)	
COc1ccc(C2Nc3ccccc3C(=O)N2Cc2ccc(C)o2)cc1COc1c(C)cccc1C (stereo unspecified)	2.3 µM (active)	
CCc1cccc(CC)c1OCc1cc(C2Nc3ccccc3C(=O)N2Cc2ccco2)ccc1OC (stereo unspecified)	22.3 µM (active)	
COc1ccc(C2Nc3ccccc3C(=O)N2Cc2ccco2)cc1CSc1c(C)cccc1C (stereo unspecified)	9.9 µM (active)	
COc1ccc(C2Nc3ccccc3C(=O)N2Cc2ccccc2)cc1COc1c(C)cccc1C (stereo unspecified)		inactive
COc1ccc(C2Nc3ccccc3C(=O)N2Cc2ccco2)cc1COc1c(C)cc(NC(C)=O)cc1C (stereo unspecified)	2.3 µM (active)	
COc1ccc(C2Nc3ccccc3C(=O)N2Cc2cccs2)cc1COc1c(C)cccc1C (stereo unspecified)	1 µM (active)	
COc1ccc(C2Nc3ccccc3C(=O)N2Cc2ccco2)cc1COc1ccccc1C (stereo unspecified)		inactive
COc1ccc(C2Nc3cccc(O)c3C(=O)N2Cc2ccco2)cc1COc1c(C)cc(NC(C)=O)cc1C (stereo unspecified)		inactive
COc1ccc(C2Nc3ccccc3C(=O)N2Cc2ccccn2)cc1COc1c(C)cccc1C (stereo unspecified)		inactive
